The sample as a whole holds a higher share of hits than the screen did.
KDM5B inhibitor = KDM5B demethylase inhibition. KDM5B demethylase, FDH-coupled NADH fluorescence (FDH is formaldehyde dehydrogenase). actives 2.6% (n = 220,000). Potency, µM (top dose mostly 57.7 µM), most hits filed as inhibitors. Q9UGL1; active = well fitted inhibition curve with a large enough effect; also: nearly all actives have a fitted effect of over 70% in size
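Here, H3K4me3 peptide (12.5 µM in substrate mix) is demethylated by KDM5BΔAP, 200 nM final, after 10 min compound exposure. Formaldehyde product is coupled through FDH (0.25 U/mL in mix) to NADH fluorescence; 30-min ΔRFU feeds dose-response curves.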
Numbers stand for hits; i = inactive.

SMILES	KDM5B inhibitor
CCC(C)NS(=O)(=O)c1c(C)cc(N2C(=O)CCS2(=O)=O)cc1C (stereo not drawn)	i
O=C(CCCSc1nc2ccccc2s1)Nc1ccc(C(F)(F)F)cc1	i
CC1(COc2ccccc2)COc2ccc(C(=O)NCCc3cnc[nH]3)cc2N1 (stereo not drawn)	35µM
COc1ccc(-c2ncc(CCNC(=O)c3cccc(F)c3)[nH]2)cc1	i
CC(OC(=O)c1cccc(S(=O)(=O)N2CCCCC2)c1)C(=O)N1CCc2ccccc21 (stereo not drawn)	i
CC(=O)Nc1cccc(-c2ccc3ncn(-c4cccnc4)c(=O)c3n2)c1	i
Cc1oc(-c2ccccc2)nc1CC(=O)NCCN1CCOCC1	i
N#CC1=C(N)Oc2nc(SCc3ccccc3Cl)nc(N)c2C1c1cccc(F)c1 (stereo not drawn)	i
Cn1ncc2c(C(=O)NCc3cccnc3)cc(-c3ccc(Cl)nc3)nc21	44.7µM
CCCCN(C)S(=O)(=O)NC1CCCN(c2ncccn2)C1 (stereo not drawn)	i
CN(C)C[C@@H]1CN(c2ccccn2)C[C@H]1NC(=O)NC1CCCCC1	31.6µM
COc1cccc2cc(-c3nnc(SCC(=O)c4ccc(F)cc4)n3C)oc12	i
CCCc1cc(C(=O)N2CCC(=O)N(CC3CC3)C(C(C)C)C2)n[nH]1 (stereo not drawn)	i
O=C(C1CCCN1c1nc2ncccc2o1)N1CCN(c2ncccn2)CC1 (stereo not drawn)	14.1µM
Cc1ccc(C(=O)Nc2ccc(-c3nc4ccccc4o3)cc2)cc1	i
COCc1ccc2c(c1)c(OC(C)(C)C(=O)NCc1cnccn1)nn2CCC(C)C	i
Cc1ccc(NC(=O)N2CCCCC2c2nc(CCOCC3CC3)no2)cc1C (stereo not drawn)	i
O=c1c2nc(-c3ccsc3)ccc2ncn1-c1ccc(F)cc1F	35µM
COc1ccc(-c2nc(C)nc3c2CCN(Cc2ccc(F)cc2)CC3)cc1	i
O=Cc1cc(Cl)cc(Cl)c1O	i
CN(C)C[C@@H]1CN(c2ccncn2)C[C@H]1NC(=O)c1ccsc1	i
COc1ccc(-c2coc3cc(OCC(=O)N4CCC(=O)CC4)ccc3c2=O)cc1	i
CO[C@H]1C(=O)N(C2CCNCC2)[C@H]1c1ccncc1	i
Cc1cccc(CSCC(=O)O)c1	i
Cc1noc(C)c1C(=O)NCC(=O)N1CCCCCCNC(=O)CC1c1ccccc1 (stereo not drawn)	i
SMILES	KDM5B inhibitor
COc1ccc(NC(=O)C2CC(=O)Nc3c(-c4ccc(OC)cc4)cnn32)cc1 (stereo not drawn)	i
COc1ccc(-c2cc3c(nc2OC)nc(CC2CC2)n3C)cc1OC	i
COc1nc2nc(CCc3ccccc3)n(C)c2cc1-c1ccc(CO)cc1	35µM
Cc1cc(C(=O)Cn2c(Cl)nc3c2c(=O)n(C)c(=O)n3C)c(C)n1CC(F)(F)F	i
CCn1cnc2c1c(=O)n(CC(=O)NCC1CCCO1)c(=O)n2Cc1ccccc1 (stereo not drawn)	i
CCOC(=O)C(C)Oc1ccc2c(=O)c(-c3ccc(Cl)cc3)coc2c1 (stereo not drawn)	i
CC(=O)Nc1ccc(-c2nnc3n2CCCC3)cc1	i
COCCOc1ccc(C(=O)/C=C/c2cc(OC)c(O)c(OC)c2)cc1	i
CN1[C@@H](CCC(=O)NCc2ccccc2)CNC(=O)[C@@H]2[C@H]1CCN2Cc1cccs1	i
CCC(NC(=O)Nc1ccc(Br)cc1)c1ccc(C(C)C)cc1 (stereo not drawn)	i
CC(c1nccs1)N(C)C(=O)c1csc2nc(-c3ccccc3Cl)cn12 (stereo not drawn)	i
CNc1sc2c(c1C#N)CCCC2	i
CC(C)(C)C(=O)NC1CCN(c2nc3ncccc3o2)CC1	25.1µM
c1ccc(-n2cc(CN3CCC(N4CCSCC4)CC3)nn2)cc1	i
CC(C)(C)C1CCc2nc(SCC(N)=O)c(C#N)c(C(F)(F)F)c2C1 (stereo not drawn)	i
CC(C)C(NC(=O)C1CCC1)C(=O)N1CCN(c2ccccn2)CC1 (stereo not drawn)	22.4µM
O=C(CSc1ccc(Cl)cc1)N[C@@H]1COCC[C@@H]1OCC1CC1	i
CCCNC(=O)[C@@H]1Cc2c[nH]c3cccc(c23)[C@H](CC(C)C)N1	i
Cc1oc(-c2ccccc2)nc1CC(=O)NCC1CCCO1 (stereo not drawn)	i
Cc1csc(SCC(=O)c2ccc(O)cc2O)n1	i
N#Cc1ccc(CN2CCc3nc(C(=O)Nc4cccc(C(F)(F)F)c4)oc3CC2)cc1	22µM
O=C(Cn1nc2ccc(SCc3ccc(Cl)cc3)nn2c1=O)NCc1ccc(F)cc1	i
O=C(Cn1nnc(-c2ccc(F)cc2)n1)N1CCOCC1	i
CN1CCOc2c(C(=O)NCc3cnn(C)c3)cc(-c3ccccc3)cc21	40µM
COc1cccc(C(=O)Nc2oc3ccccc3c(=O)c2-c2ccc3c(c2)OCO3)c1	i
SMILES	KDM5B inhibitor
CN(C)c1ncccc1CNC(=O)C1CCCN(S(C)(=O)=O)C1 (stereo not drawn)	i
COCCN1CC2(CCCN(Cc3ccccc3OC)C2)CCC1=O (stereo not drawn)	i
COc1cccc(C(=O)N[C@@H]2CN(c3ncccn3)C[C@H]2CN(C)C)c1	31.6µM
CC(C)Oc1nc2ccccc2nc1N1CCC(C(=O)Nc2ccc(Cl)cc2)CC1	i
O=C(NCc1cccnc1)c1ccc2c(c1)N(Cc1ccccc1F)C(=O)c1ccccc1S2=O (stereo not drawn)	i
CCS[C@H]1CCN2C(=O)c3cc(-c4cc(Cl)ccc4OC)ccc3NC(=O)[C@H]12	i
Cc1ccccc1Cn1c(NC2CCCCC2)nc2c1c(=O)[nH]c(=O)n2C	i
O=C(c1cccc2[nH]ccc12)N1C[C@@H](CO)[C@H](c2nc(C3CC3)no2)C1	22.4µM
CC(C)CCN1CCN(C(=O)c2cccc(C#N)c2)CC1	i
CN1CCCN(C(=O)CCC[C@@H]2[C@H]3CCCN4CCC[C@@H](CN2Cc2ccccc2)[C@@H]34)CC1	i
CCn1c(=O)c(-c2noc(C(=O)NCc3ccc(C)o3)n2)nn(-c2ccccc2)c1=O	i
C#CCCCCCCCCC(=O)N1CCOCC1	i
O=C(NC1Cc2ccccc2C1)c1ccccc1	i
Cc1cc(C(=O)NCc2c[nH]c3ncccc23)ccc1Cl	i
O=C(NCCN1CCOCC1)c1ccc2nc(-c3ccccc3)cn2c1	28.2µM
O=C1c2ccccc2C(Nc2cc(Cl)cc(Cl)c2)N1c1cccnc1 (stereo not drawn)	i
Fc1ccc(/C=N/Nc2ccc3ccccc3c2)c(F)c1	i
COC(=O)CC(N)c1cccc(C)c1C (stereo not drawn)	i
COc1ccc2[nH]c3c(c2c1)CCNC31CCN(Cc2ccc(F)c(F)c2)CC1	i
O=C(N[C@@H]1CN(C(=O)Nc2ccccc2)CCC[C@H]1O)c1ccc(OCc2ccccc2)cc1	i
CC(C)C(=O)Nc1ccc(-c2csc(NCc3ccco3)n2)cc1	i
Fc1ccc(C2Cn3cnc(-c4nc(-c5ccc6c(c5)OCO6)no4)c3CO2)cc1 (stereo not drawn)	i
CC(C)C[C@@H]1N[C@H](C(=O)NC2CCC2)Cc2cn(Cc3nccn3C)c3cccc1c23	i
Cc1nc(-c2ccc(OC3CCN(C(=O)CCc4nc5ccccc5[nH]4)C3)cc2)no1 (stereo not drawn)	i
CCOc1cc(C=O)cc(Br)c1OCc1cccc(C)c1	i
SMILES	KDM5B inhibitor
CCCNc1nc2ccccc2nc1C(C#N)S(=O)(=O)c1ccc(Cl)cc1 (stereo not drawn)	i
O=C(Nc1ccncn1)[C@@H]1C[C@@H](c2ccc(F)cc2)N(CCOc2ccccc2)C1	35µM
CC(=O)c1ccc(S(=O)(=O)Nc2cc(Cl)ccc2C(=O)N(C)C)cc1	i
COc1ccc(-c2ccc3ncn(C4CC4)c(=O)c3n2)cc1OC	i
CN(C)c1cccc(-c2n[nH]c3c2CC(=O)N(CC2CC2)C3)c1	20µM
O=C(Nc1ccc(F)c(Cl)c1)c1cc2n(n1)CC(c1ccc3c(c1)OCO3)OC2 (stereo not drawn)	32µM
COc1cccc(C(=O)NC2CCN(c3cc(-c4cccs4)[nH]n3)CC2)c1OC	i

Bioassay records deposited in PubChem by National Center for Advancing Translational Sciences (NCATS).
